Bioassay records from PubChem BioAssay.
CYP2C9 inhib – human CYP2C9 inhibition; CYP2C9 Supersomes, luciferin-H conversion, luminescence; inhibition, % at 5 µM; 96,000 tested, 20% active;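 active = blocking of liver enzyme CYP2C9 beyond about 50% at 5 µM, limit read from the data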
CYP2C9 activ – CYP2C9 (human) activation; recombinant CYP2C9, luciferin-H conversion, luminescence; stronger effect = higher value; factor 1 = untreated enzyme, 0 = blocked; activation factor at 5 µM; 96,000 tested, 1.4% active; AID 1024;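 active = activation factor of 2 or more for CYP2C9 at a 5 µM dose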;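 note: 0 = sulfaphenazole-blocked wells and 1 = vehicle-only wells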
CYP2C19 inhib – human CYP2C19 inhibition. P33261. CYP2C19 Supersomes, luciferin-H EGE luminescence, 30 min. inhibition, % at 5 µM. 96,000 tested, 21% active;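 active = CYP2C19 inhibition above a set limit at 5 µM in the primary screen, cut at about 50% in these data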;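 note: plate controls were negative control wells for no effect and 2.5 mM tranylcypromine positive control for full effect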
Target sequence (P33261 whole entry, looked up): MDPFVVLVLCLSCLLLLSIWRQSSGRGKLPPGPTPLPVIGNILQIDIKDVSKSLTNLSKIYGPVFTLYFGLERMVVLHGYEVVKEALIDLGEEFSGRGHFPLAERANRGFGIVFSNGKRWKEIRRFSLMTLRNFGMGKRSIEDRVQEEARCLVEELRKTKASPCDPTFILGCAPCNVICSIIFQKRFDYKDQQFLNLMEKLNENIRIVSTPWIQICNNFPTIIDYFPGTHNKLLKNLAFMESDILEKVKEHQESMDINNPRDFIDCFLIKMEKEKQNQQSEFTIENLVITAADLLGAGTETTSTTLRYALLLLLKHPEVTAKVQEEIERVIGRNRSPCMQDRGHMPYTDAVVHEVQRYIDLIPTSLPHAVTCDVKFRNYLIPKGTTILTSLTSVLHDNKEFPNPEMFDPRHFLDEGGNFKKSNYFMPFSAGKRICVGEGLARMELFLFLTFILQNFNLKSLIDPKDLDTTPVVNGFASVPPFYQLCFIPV
CYP2C19 activ – cytochrome P450 2C19 (human) activation | P33261 | recombinant CYP2C19, luciferin-H EGE luminescence; stronger effect = higher value; 0 = fully inhibited enzyme, 1 = untreated enzyme | activation factor at 5 µM | 96,000 tested, under 10 active | AID 1025;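 active = activation factor of at least 2 at 5 µM in the primary screen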;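 note: 0 = wells with 2.5 mM tranylcypromine and 1 = vehicle-only wells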
Measles CPE – protection of cells from measles virus. protection (pct of control), % at 4 µM. AID 841. Measles virus-infected cells, CPE protection, absorbance. 140,000 tested, 1.5% active; in the data active = protection mostly above about 24%, no sharp cut-off; inactive = mostly below about 26%
* = called active by the depositor; . = not tested or not shown; ! = not active in a repeat. Most compounds without a hit are left out; they make up all but 22% or so of the library.

SMILES	CYP2C9 inhib	CYP2C9 activ	CYP2C19 inhib	CYP2C19 activ	Measles CPE
O=C(Nc1ccccc1)N(Cc1ccc(Cl)cc1)CC(O)C(F)(F)F (configuration not stated)	53*	0.5	37	0.6	27
COc1cccc2sc(N(C)c3ccccc3)nc12	10	0.9	78*	0.2	4
Fc1ccc(-n2cc(-c3ccccc3)c3c(NN4CCOCC4)ncnc32)cc1	.	.	.	.	5
S=C(Nc1ccccc1Cl)N1CCOCC1	.	.	.	.	10
Cc1cccc2sc(NC(=O)CCNS(=O)(=O)c3cccs3)nc12	78*	0.2	82*	0.2	7
Cc1ccc(NC(=O)c2ccc3c(c2)N(CC(=O)N2CCCCC2)C(=O)C(C)(C)O3)cc1	99*	0	58*	0.4	9
COCCOc1cc(NC(=O)c2sccc2Oc2ccc([N+](=O)[O-])cc2F)c(Cl)cc1Cl	59*	0.4	19	0.8	29
O=C1C2C3C=CC(C3)C2C(=O)N1c1ccc(Cc2ccncc2)cc1 (configuration not stated)	80*	0.2	71*	0.3	7
CC(C)CCNC(=O)COc1ccc2c3c(c(=O)oc2c1)CCC3	24	0.8	-5	1.1	8
CC(Sc1nc2cc(Cl)ccc2s1)C(=O)Nc1cccc(S(=O)(=O)N2CCOCC2)c1 (configuration not stated)	.	.	.	.	6
CC1=C(C(=O)Nc2ccc(C)cc2C)C(c2ccc(C)o2)NC(=S)N1 (configuration not stated)	.	.	.	.	15
CCn1cc(C(=O)NCCN(C)CCc2ccccc2)c(=O)c2cc(S(=O)(=O)N(C)C)ccc21	75*	0.3	37	0.6	6
CCOC(=O)Cc1csc(NS(=O)(=O)c2ccc(F)cc2)n1	50*	0.5	2	1	1
N=c1c(C(=O)NCc2ccc3c(c2)OCO3)cc2c(=O)n3ccccc3nc2n1Cc1cccnc1	67*	0.3	46	0.5	15
CCc1ccc(C(=O)CSC2=C(C#N)C(c3ccco3)C(C(C)=O)=C(C)N2)cc1 (configuration not stated)	76*	0.2	48	0.5	40
COc1ccc(-n2c(Cc3cccn3C)nnc2SCC(=O)Nc2ccccc2)cc1	80*	0.2	25	0.8	13
CCOC(=O)c1csc(NC(=O)Nc2cccc(Cl)c2)n1	.	.	.	.	4
COC(=O)CSc1nc2c(c(=O)[nH]c(=O)n2C)n1CCC(C)C	.	.	.	.	7
O=C(NC(=S)NCc1ccc2c(c1)OCO2)c1ccccc1	.	.	.	.	5
Cc1nc(-c2c(C(F)(F)F)noc2-c2ccc(O)cc2O)cs1	6	0.9	69*	0.3	4
COc1ccc(NC(=O)c2c(OC)cccc2OC)c(OC)c1	20	0.8	18	0.8	11
COC(=O)c1cc(=O)n(Cc2ccco2)c(=Nc2ccc(F)c(Cl)c2)s1	69*	0.3	64*	0.4	12
O=C1C=CC2C(c3ccc4c(c3)OCO4)CC1N2Cc1ccccc1 (configuration not stated)	.	.	.	.	10
COC(=O)C1=CN(c2cccc(C)c2)C=C(C(=O)OC)C1c1cc(OC)c(O)c([N+](=O)[O-])c1	51*	0.5	32	0.7	9
COc1ccc(Oc2nc(C)cc(C)c2S(=O)(=O)c2ccc(C)cc2)cc1	34	0.7	31	0.7	5
SMILES	CYP2C9 inhib	CYP2C9 activ	CYP2C19 inhib	CYP2C19 activ	Measles CPE
Cc1cc(C)c(C#N)c(SCC(=O)c2cccs2)n1	62*	0.4	96*	0	16
CCCC(=O)Nc1ccc(NC(=O)c2ccccc2OC)cn1	-220	3.2*	51*	0.5	28
CC(OC(=O)C(C)N1C(=O)C2C3C=CC(C4CC34)C2C1=O)C(=O)c1ccccc1 (configuration not stated)	.	.	.	.	25
Nc1cccc(-c2nc3ccc(N)cc3s2)c1	58*	0.4	80*	0.2	2
COc1ccc2[nH]c3nc(SCC(=O)Nc4ccc5c(c4)OCO5)nnc3c2c1	70*	0.3	23	0.8	3
CC1=C(C(=O)OCc2ccccc2)C(c2ccc(Cl)cc2)NC(=O)N1CCCCCC(=O)O (configuration not stated)	.	.	.	.	3
Fc1cccc(Cl)c1Cn1nnc(-c2ccc3c(c2)OCO3)n1	32	0.7	47	0.5	10
CC1CCCCN1CCCNC(=O)C1CCN(c2nc3ccccc3o2)CC1 (configuration not stated)	13	0.9	14	0.9	1
COc1ccc(Cl)c(N2CCN(CCCNC(=O)Nc3ccc(C)cc3)CC2)c1	-28	1.3	49	0.5	12
O=C(Nc1nnc(SCc2ccccc2Cl)s1)C1COc2ccccc2O1 (configuration not stated)	55*	0.5	10	0.9	19
N#CCCn1c2ccccc2c2nc3ccccc3nc21	8	0.9	-12	1.1	17
